Results taken from PubChem BioAssay (NCI).
About 83,000 compounds went through this panel and 20% of them were active in at least one assay; those are over-represented in the sample as a whole.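 Percent growth is the endpoint: 0 to 100 indicates growth inhibition (40 means 60% inhibition), 0 means no net growth, and negative values indicate cell death.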

What was measured:
Assay in all cases: NCI-60 one-dose screen, 48 h (100 = growth as untreated, 0 = no growth, -100 = all killed)
Conditions in all cases: 10 µM unless noted; active = growth percent below 10; inactive = the rest
NCI-H23 lung = test system: NCI-H23 lung
NCI-H226 lung = test system: NCI-H226 lung
NCI-H322M lung = test system: NCI-H322M lung
HOP-62 NSCLC = test system: HOP-62 NSCLC
NCI-H460 lung = test system: NCI-H460 lung
HOP-92 NSCLC = test system: HOP-92 NSCLC
NCI-H522 lung = test system: NCI-H522 lung
A549/ATCC NSCLC = test system: A549/ATCC NSCLC
786-0 renal = test system: 786-0 renal
COLO 205 colon = test system: COLO 205 colon
DU-145 prostate = test system: DU-145 prostate
K-562 leukemia = test system: K-562 leukemia
MDA-MB-231 breast = test system: MDA-MB-231 breast
RXF 393 renal = test system: RXF 393 renal
SF-268 CNS = test system: SF-268 CNS
SF-295 CNS = test system: SF-295 CNS
SF-539 CNS = test system: SF-539 CNS
UACC-257 melanoma = test system: UACC-257 melanoma
M14 melanoma = test system: M14 melanoma
MALME-3M melanoma = test system: MALME-3M melanoma

Measured: growth

N#C/C(=C\NC(=S)N=Nc1c(O)[nH]c2ccccc12)c1nc2ccccc2s1
inactive: NCI-H23 lung 94.7% | NCI-H226 lung 77.6% | NCI-H322M lung 101% | HOP-62 NSCLC 95.4% | NCI-H460 lung 97.4% | HOP-92 NSCLC 83.8% | NCI-H522 lung 82.9% | A549/ATCC NSCLC 90.3% | 786-0 renal 94.8% | COLO 205 colon 106% | DU-145 prostate 113% | K-562 leukemia 101% | MDA-MB-231 breast 87.9% | RXF 393 renal 101% | SF-268 CNS 102% | SF-295 CNS 107% | SF-539 CNS 103% | UACC-257 melanoma 94.9% | M14 melanoma 101%

COCC(N)=O
inactive: NCI-H23 lung 103% | NCI-H226 lung 99% | NCI-H322M lung 100% | HOP-62 NSCLC 95% | NCI-H460 lung 108% | HOP-92 NSCLC 94.5% | NCI-H522 lung 100% | A549/ATCC NSCLC 104% | 786-0 renal 92% | COLO 205 colon 111% | DU-145 prostate 98.4% | K-562 leukemia 91.8% | MDA-MB-231 breast 108% | RXF 393 renal 108% | SF-268 CNS 103% | SF-295 CNS 102% | SF-539 CNS 96% | UACC-257 melanoma 116% | M14 melanoma 105%

Nc1ncnc2c1ncn2C1OC(CO)C2OC21 (centres undefined)
inactive: NCI-H23 lung 107% | NCI-H226 lung 93.8% | NCI-H322M lung 118% | HOP-62 NSCLC 96.6% | NCI-H460 lung 109% | HOP-92 NSCLC 102% | NCI-H522 lung 94.6% | A549/ATCC NSCLC 102% | 786-0 renal 108% | COLO 205 colon 107% | DU-145 prostate 113% | K-562 leukemia 104% | MDA-MB-231 breast 112% | RXF 393 renal 103% | SF-268 CNS 104% | SF-295 CNS 106% | SF-539 CNS 110% | UACC-257 melanoma 98.6% | M14 melanoma 102%

COC(=O)c1cccc([N+](=O)[O-])c1
inactive: NCI-H23 lung 96.3% | NCI-H226 lung 103% | NCI-H322M lung 103% | HOP-62 NSCLC 79.4% | NCI-H460 lung 108% | HOP-92 NSCLC 95.1% | NCI-H522 lung 101% | A549/ATCC NSCLC 94.9% | 786-0 renal 104% | COLO 205 colon 112% | DU-145 prostate 105% | K-562 leukemia 120% | MALME-3M melanoma 102% | RXF 393 renal 108% | SF-268 CNS 102% | SF-295 CNS 105% | SF-539 CNS 98.5% | UACC-257 melanoma 95.5% | M14 melanoma 105%

NC(=O)NCCO
inactive: NCI-H23 lung 98.9% | NCI-H226 lung 95% | NCI-H322M lung 109% | HOP-62 NSCLC 102% | NCI-H460 lung 104% | HOP-92 NSCLC 111% | NCI-H522 lung 95.2% | A549/ATCC NSCLC 93% | 786-0 renal 107% | COLO 205 colon 116% | DU-145 prostate 110% | K-562 leukemia 99.2% | MALME-3M melanoma 97.4% | RXF 393 renal 102% | SF-268 CNS 101% | SF-295 CNS 95.6% | SF-539 CNS 103% | UACC-257 melanoma 97.8% | M14 melanoma 107%

Cc1ccc(NCN2C(=O)c3ccccc3C2=O)c(C)n1
inactive: NCI-H23 lung 112% | NCI-H226 lung 103% | NCI-H322M lung 103% | HOP-62 NSCLC 110% | NCI-H460 lung 111% | HOP-92 NSCLC 102% | NCI-H522 lung 112% | A549/ATCC NSCLC 107% | 786-0 renal 95.8% | COLO 205 colon 112% | DU-145 prostate 107% | K-562 leukemia 108% | MDA-MB-231 breast 115% | RXF 393 renal 114% | SF-268 CNS 105% | SF-295 CNS 106% | SF-539 CNS 116% | UACC-257 melanoma 105% | M14 melanoma 97.6%

ClCC(Cl)C1CCC(Cl)C(Cl)C1 (centres undefined)
inactive: NCI-H23 lung 105% | NCI-H226 lung 119% | NCI-H322M lung 107% | HOP-62 NSCLC 111% | NCI-H460 lung 107% | HOP-92 NSCLC 105% | A549/ATCC NSCLC 98.2% | 786-0 renal 96.8% | COLO 205 colon 109% | DU-145 prostate 102% | K-562 leukemia 105% | MALME-3M melanoma 99.5% | MDA-MB-231 breast 113% | RXF 393 renal 125% | SF-268 CNS 98.1% | SF-295 CNS 95.9% | SF-539 CNS 96.6% | UACC-257 melanoma 101% | M14 melanoma 101%

Nc1ncnc(Nc2ccccc2)n1
inactive: NCI-H23 lung 101% | NCI-H226 lung 104% | NCI-H322M lung 104% | HOP-62 NSCLC 119% | NCI-H460 lung 107% | HOP-92 NSCLC 84.5% | NCI-H522 lung 99.4% | A549/ATCC NSCLC 104% | COLO 205 colon 110% | DU-145 prostate 120% | K-562 leukemia 98.8% | MALME-3M melanoma 124% | MDA-MB-231 breast 115% | RXF 393 renal 118% | SF-268 CNS 112% | SF-295 CNS 113% | SF-539 CNS 108% | UACC-257 melanoma 108% | M14 melanoma 106%

Cc1ccc(/C=N/NC(N)=S)s1
inactive: NCI-H23 lung 99.7% | NCI-H226 lung 99.1% | NCI-H322M lung 98.9% | HOP-62 NSCLC 102% | NCI-H460 lung 103% | HOP-92 NSCLC 100% | A549/ATCC NSCLC 109% | 786-0 renal 109% | COLO 205 colon 104% | DU-145 prostate 110% | K-562 leukemia 103% | MALME-3M melanoma 108% | MDA-MB-231 breast 104% | RXF 393 renal 99.3% | SF-268 CNS 98.7% | SF-295 CNS 105% | SF-539 CNS 97.6% | UACC-257 melanoma 109% | M14 melanoma 102%

CCC(=O)Oc1ccc2ccccc2c1
inactive: NCI-H23 lung 100% | NCI-H226 lung 90.2% | NCI-H322M lung 103% | HOP-62 NSCLC 81% | NCI-H460 lung 99.9% | HOP-92 NSCLC 86.1% | A549/ATCC NSCLC 99.4% | 786-0 renal 96.9% | COLO 205 colon 102% | DU-145 prostate 113% | K-562 leukemia 107% | MALME-3M melanoma 93.7% | MDA-MB-231 breast 90.2% | RXF 393 renal 105% | SF-268 CNS 97.5% | SF-295 CNS 101% | SF-539 CNS 96.8% | UACC-257 melanoma 96.6% | M14 melanoma 92.2%

CCNC(=O)OCCc1c2ccccc2nc2ccccc12
inactive: NCI-H23 lung 111% | NCI-H226 lung 106% | NCI-H322M lung 108% | HOP-62 NSCLC 109% | NCI-H460 lung 108% | HOP-92 NSCLC 13.4% | A549/ATCC NSCLC 101% | 786-0 renal 112% | COLO 205 colon 124% | DU-145 prostate 122% | K-562 leukemia 88.2% | MALME-3M melanoma 126% | MDA-MB-231 breast 119% | RXF 393 renal 97.4% | SF-268 CNS 109% | SF-295 CNS 127% | SF-539 CNS 109% | UACC-257 melanoma 112% | M14 melanoma 120%

CN(C(=S)S(=O)(=O)C12CC3CC(CC(C3)C1)C2)c1ccccc1
inactive: NCI-H23 lung 97.5% | NCI-H226 lung 93.3% | NCI-H322M lung 114% | HOP-62 NSCLC 116% | NCI-H460 lung 110% | HOP-92 NSCLC 71.2% | A549/ATCC NSCLC 95.1% | 786-0 renal 89.8% | COLO 205 colon 88.5% | DU-145 prostate 95.3% | K-562 leukemia 72% | MALME-3M melanoma 108% | MDA-MB-231 breast 88.9% | RXF 393 renal 111% | SF-268 CNS 94.5% | SF-295 CNS 105% | SF-539 CNS 97.6% | UACC-257 melanoma 87.3% | M14 melanoma 107%

CN1C(=O)NC(c2ccc(Cl)cc2)(c2ccc(Cl)cc2)C1=O
inactive: NCI-H23 lung 98.2% | NCI-H226 lung 94.1% | NCI-H322M lung 119% | HOP-62 NSCLC 125% | NCI-H460 lung 111% | HOP-92 NSCLC 58.4% | A549/ATCC NSCLC 115% | 786-0 renal 106% | COLO 205 colon 122% | DU-145 prostate 102% | K-562 leukemia 70.1% | MALME-3M melanoma 108% | MDA-MB-231 breast 99.8% | RXF 393 renal 62% | SF-268 CNS 102% | SF-295 CNS 102% | SF-539 CNS 111% | UACC-257 melanoma 118%

CC1CCC(C(C)(C)[N+](C)(C)C)CC1 (centres undefined)
inactive: NCI-H23 lung 100% | NCI-H226 lung 100% | NCI-H322M lung 106% | HOP-62 NSCLC 96.9% | NCI-H460 lung 107% | HOP-92 NSCLC 101% | A549/ATCC NSCLC 95.9% | 786-0 renal 96.1% | COLO 205 colon 106% | DU-145 prostate 102% | K-562 leukemia 116% | MALME-3M melanoma 96.1% | MDA-MB-231 breast 103% | RXF 393 renal 111% | SF-268 CNS 95.8% | SF-295 CNS 101% | SF-539 CNS 96% | UACC-257 melanoma 99.6% | M14 melanoma 98.1%

O=S(=O)(O)C(C(I)I)S(=O)(=O)O
inactive: NCI-H23 lung 95.4% | NCI-H226 lung 98.7% | NCI-H322M lung 107% | HOP-62 NSCLC 109% | NCI-H460 lung 105% | HOP-92 NSCLC 106% | A549/ATCC NSCLC 104% | 786-0 renal 110% | COLO 205 colon 110% | DU-145 prostate 106% | K-562 leukemia 105% | MALME-3M melanoma 107% | MDA-MB-231 breast 126% | RXF 393 renal 104% | SF-268 CNS 100% | SF-295 CNS 113% | SF-539 CNS 99.8% | UACC-257 melanoma 102% | M14 melanoma 109%

O=C(NCCc1ccccc1)/C(=C\c1ccc(Cl)cc1Cl)NC(=O)c1ccccc1
inactive: NCI-H23 lung 91.2% | NCI-H226 lung 101% | NCI-H322M lung 101% | HOP-62 NSCLC 98.7% | NCI-H460 lung 97.1% | HOP-92 NSCLC 80.5% | A549/ATCC NSCLC 101% | 786-0 renal 107% | COLO 205 colon 92.9% | K-562 leukemia 122% | MALME-3M melanoma 79.4% | MDA-MB-231 breast 90.8% | RXF 393 renal 92.8% | SF-268 CNS 95% | SF-295 CNS 99.5% | SF-539 CNS 94.1% | UACC-257 melanoma 96.6% | M14 melanoma 96.4%

Cc1cccc2ccccc12
inactive: NCI-H23 lung 104% | NCI-H226 lung 97% | NCI-H322M lung 103% | HOP-62 NSCLC 102% | NCI-H460 lung 104% | HOP-92 NSCLC 100% | A549/ATCC NSCLC 96.9% | 786-0 renal 97.9% | COLO 205 colon 117% | DU-145 prostate 114% | MALME-3M melanoma 103% | MDA-MB-231 breast 101% | RXF 393 renal 111% | SF-268 CNS 102% | SF-295 CNS 97.4% | SF-539 CNS 89.8% | UACC-257 melanoma 101%
